Rows were chosen to be rich in hits. Some 2.4% of all compounds tested hit in one or more screens of this group.
MCL1 BIM primary – inhibitors of human MCL1 binding to BIM-BH3 peptide; inhibition, % at 10.9 µM; GST-MCL1 / FITC-Bim-BH3 fluorescence polarization; actives 0.68% (n = 320,000);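 active = inhibition above the mean inhibition of all tested compounds plus 3 SD, set per campaign, cut at about 40% in these data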;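 also: 0% = DMSO wells and 100% = unlabeled Bim-BH3 peptide control; higher means more loss of mP so more displacement of Bim peptide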
Target sequence (Q07820 whole entry, looked up): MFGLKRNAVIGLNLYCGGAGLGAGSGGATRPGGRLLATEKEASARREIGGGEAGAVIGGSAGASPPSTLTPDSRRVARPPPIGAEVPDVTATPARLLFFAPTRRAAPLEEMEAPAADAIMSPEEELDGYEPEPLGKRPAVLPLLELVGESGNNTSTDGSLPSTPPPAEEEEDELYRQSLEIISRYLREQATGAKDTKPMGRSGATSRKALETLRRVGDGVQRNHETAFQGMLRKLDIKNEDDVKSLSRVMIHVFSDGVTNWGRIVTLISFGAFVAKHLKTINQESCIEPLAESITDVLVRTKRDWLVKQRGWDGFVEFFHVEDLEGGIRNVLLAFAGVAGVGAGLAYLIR
TNF necrop inh – inhibitors of TNF-alpha induced necroptosis in Jurkat FADD-/- cells; activation (protection from cell death), % at 10 µM; Jurkat FADD-/- TNF necroptosis rescue, ATP luminescence, 24 h; 0 = TNF only, 100 = no-TNF cells; actives 0.068% (n = 220,000); AID 463075;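 active = activation, meaning protection from cell death, of at least 50% relative to plate controls; inactive = activation below 50%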;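 also: necroptosis triggered by 40 ng/mL TNF-alpha added together with compound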
zVAD death inh – L929 zVAD cell death inhibition; viability rescue, % at 10 µM; actives 0.38% (n = 220,000); AID 1377; L929 zVAD necroptosis rescue, ATP luminescence, 24 h; with zVAD 60 µM;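 active = activation, scaled between plate controls, above about 75%, limit read from the data; inactive = activation under that limit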;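 also: 0% = zVAD with DMSO and 100% = DMSO alone without zVAD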
Mcl1 Bid PPI – disrupts binding of human Mcl-1 to Bid peptide; Q07820; TR-FRET Mcl-1/Bid-Dy647 peptide binding, 1536-well; inhibition, % at 21.7 µM; actives 0.97% (n = 220,000); AID 1021;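 active = compounds that cut the binding signal by more than half at the single screening dose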;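 also: His-tagged Mcl-1 with europium anti-His antibody binding Bid BH3 peptide; 0% = Mcl-1 plus peptide wells and 100% = peptide-only wells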
Mcl-1 Bim block – inhibitors of Bim-Mcl-1 interaction, human. Bead-based flow cytometry, Bim peptide-Mcl-1 binding. inhibition, % at 10 µM. actives 0.1% (n = 190,000). AID 1009; in the data active = inhibition above about 40%;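 also: 0% = no compound tracer wells and 100% = peptide blocker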
Mcl1 Noxa PPI – Mcl-1/Noxa interaction inhibition; Q07820; TR-FRET Mcl-1/Noxa peptide binding, 2 h; inhibition, % at 21.7 µM; actives 1.5% (n = 220,000);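 active = compounds that cut the protein-peptide binding signal by more than 50% relative to plate controls in a single-dose test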;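 also: His-tagged Mcl-1 with rhodamine Noxa BH3 peptide and terbium anti-His antibody; 0% = Mcl-1 plus Noxa peptide wells and 100% = peptide-only wells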
Numbers without * were called inactive; x = no result shown; + = active, no number.

SMILES	MCL1 BIM primary	TNF necrop inh	zVAD death inh	Mcl1 Bid PPI	Mcl-1 Bim block	Mcl1 Noxa PPI
O=C1/C(=C\c2cccc([N+](=O)[O-])c2O)SC(=S)N1Cc1ccccc1	25.0	x	x	x	x	x
O=Cc1ccc2oc3nc4n(c(=O)c3c(=O)c2c1)CCCS4	21.7	-0.3	0.9	38.2	12.0	72.8*
CC1=NN(c2ccccc2)C(=O)/C1=C/c1c(O)n(-c2ccc(F)c(Cl)c2)[nH]c1=O	5.5	1.9	0.7	40.5	-3.0	85.8*
N#CC1=C(N)N(c2ccc(F)cc2)C2=C(C1c1ccc(O)cc1)S(=O)(=O)CC2 (stereo not drawn)	x	-1.5	0.8	30.4	21.0	89.5*
O=C(Nc1ccc(Cl)cc1)Nc1nnc(Cc2ccc([N+](=O)[O-])cc2)s1	7.2	0.4	0.6	15.4	-18.0	16.2
COc1ccc2cc3c(N)c(C(=O)NCc4ccco4)sc3nc2c1	23.7	-8.4	4.2	-14.8	1.0	63.4*
COc1cccc(CC(=O)Nc2cc(S(=O)(=O)N3CCOCC3)ccc2N2CCN(C)CC2)c1	-0.6	x	x	x	x	x
Cc1ccc2nc(-c3ccc(NC(=O)CN4C(=O)c5ccccc5C4=O)cc3)sc2c1	2.2	1.4	1.7	38.7	-5.0	22.1
COc1ccc(-n2c(NNC(C)=O)nc3sc4c(c3c2=O)CCCC4)cc1	-2.7	x	x	x	x	x
Cc1cccc(NC(=O)COc2coc(CN3CCN(c4ccccc4)CC3)cc2=O)c1	-3.7	x	x	x	x	x
CCn1cc(Br)c(C(=O)Nc2nccs2)n1	-4.5	0.3	6.6	-19.5	2.0	-0.3
Cc1ccc2oc(-c3ccc(C)c(NC(=S)NC(=O)c4cccs4)c3)nc2c1	7.3	1.6	-0.1	52.8*	-4.0	38.4
COc1ccc(-n2c(C)nc3sc4c(c3c2=O)CCCC4)cc1	-0.8	89.4*	8.3	-25.7	-2.0	1.7
O=C(Nc1nnc(-c2ccccc2Cl)o1)c1cc2cc([N+](=O)[O-])ccc2s1	x	0.8	0.2	35.4	-2.0	55.1*
Cc1cc(C2=NNC(=NC3CC3)SC2)c(C)n1Cc1ccco1	3.4	-6.3	-0.5	-38.6	61.0*	19.0
Cc1noc(C)c1S(=O)(=O)N1CCN(S(=O)(=O)c2ccccc2C#N)CC1	2.8	x	x	x	x	x
COC(=O)c1ccccc1S(=O)(=O)N1CCn2cccc2C1C (stereo not drawn)	15.1	0.8	0.5	69.3*	6.0	21.6
COc1cc(O)c(C(=O)/C=C/c2ccccc2)c(OC)c1	0.7	-5.0	2.0	-50.0	x	19.8
O=C(O)c1cc(Nc2cc(Cl)c3nonc3c2[N+](=O)[O-])ccc1O	26.9	x	x	x	x	x
COc1ccccc1NC(=O)N1CCN(Cc2ccc3c(c2)OCO3)CC1	0.2	5.8	0.6	-5.7	x	7.2
COc1cc(/C=N/N(C)c2ccccc2)cc(Cl)c1O	4.7	-4.4	1.2	-22.7	-2.0	67.1*
CCCCCCCCC(NC(=O)c1ccc(C#N)cc1)C(=O)NCCC (stereo not drawn)	7.6	x	x	x	x	x
CCCC(=O)Nc1ccc2oc(-c3cccnc3)nc2c1	-3.6	0.5	0.0	85.8*	-2.0	-2.0
CC(OC(=O)COc1ccccc1Cc1ccccc1)C(=O)N(C)c1ccccc1 (stereo not drawn)	-4.0	x	x	x	x	x
Cc1cc(C2=NNC(=Nc3ccc(S(=O)(=O)N4CCOCC4)cc3)SC2)c(C)n1C	0.8	0.6	0.3	-41.6	x	72.0*
SMILES	MCL1 BIM primary	TNF necrop inh	zVAD death inh	Mcl1 Bid PPI	Mcl-1 Bim block	Mcl1 Noxa PPI
CCOC(=O)c1ccc(S(=O)(=O)N2CCNCC2)cc1	7.9	1.7	0.6	54.1*	-7.0	10.6
CCOc1cc(/C=N/NC(=O)c2nnn(-c3nonc3N)c2C)ccc1OCc1cccc(F)c1	4.0	x	x	x	x	x
COc1ccc(C)cc1Nc1n[n+](-c2ccccc2)c(-c2ccc(SC)cc2)s1	-7.4	x	x	x	x	x
COc1cc(C)ccc1OCCCCN1CC(C)OC(C)C1 (stereo not drawn)	4.5	0.3	-0.1	51.6*	-2.0	29.4
CCOC(=O)c1c(C)[nH]c2cc(Br)c(O)cc12	6.0	-3.3	7.8	-25.7	-2.0	21.5
CCOC(=O)C1CCN(c2c(NCCCN(CC)Cc3ccccc3)c(=O)c2=O)CC1	-12.7	-0.2	-0.1	-18.7	-3.0	71.5*
Cc1cc(C)nc(N(C#N)S(=O)(=O)c2ccccc2Cl)n1	2.3	0.0	-0.8	89.2*	-4.0	24.0
COc1cccc(/C=N/NC(=O)c2c(C)nc3ccc(Cl)cn23)c1O	11.1	x	x	x	x	x
COc1ccc(Cl)cc1NC(=O)C1(c2cccs2)CCOCC1	-2.4	-2.7	-0.5	-23.9	-1.0	1.6
Fc1cccc(NC(=S)NNc2ccccc2)c1	6.3	x	x	x	x	x
CCOC(=O)C1(Cc2cccc(OC)c2)CCN(Cc2cc(OC)ccc2OC)CC1	1.1	1.0	-0.9	-18.8	1.0	8.8
OC1(c2cccnc2)CCN(Cc2nnnn2C2CCCCC2)CC1	-0.1	-0.3	-0.1	51.5*	0.0	35.5
O=C(Nc1nc(-c2cccnc2)cs1)c1ccccc1Cl	6.1	-0.5	6.7	-5.6	-3.0	-16.0
CC(C)(C)n1nnnc1C(c1cccnc1)N1CCN(c2cccc(C(F)(F)F)c2)CC1 (stereo not drawn)	7.1	-0.4	-0.9	58.0*	11.0	30.6
Cc1ccc2nc(-c3ccc(NC(=O)COC(=O)c4ccc(=O)[nH]c4)cc3)sc2c1	-35.3	-0.1	1.4	49.9	0.0	63.4*
O=C(Nc1ccncc1)C1CCN(S(=O)(=O)c2ccccc2C(F)(F)F)CC1	-2.1	x	x	x	x	x
O=C(/C=C/c1ccc(Br)o1)NCc1ccccc1	10.6	1.0	1.4	16.3	-1.0	72.3*
O=C(/C=C/Nc1cccc(F)c1)c1ccco1	2.0	-0.5	0.8	86.7*	-2.0	-2.8
O=C1CC(NS(=O)(=O)c2ccc([N+](=O)[O-])cc2)CN1c1ccc(Cl)cc1 (stereo not drawn)	1.7	x	x	x	x	x
O=C1c2cccc3cccc(c23)C(=O)N1c1ccc(O)cc1	5.1	x	x	x	x	x
Cc1ccc(C(C)C)c(OCC(=O)NNC(=O)CC2OC(=O)c3ccccc32)c1 (stereo not drawn)	-6.5	x	x	x	x	x
O=C(O)c1ccc(N=Cc2c(O)ccc3oc4c(c23)CCCC4)cc1	3.7	-16.9	0.6	-15.7	x	20.3
CC(=O)C1=C(S(=O)(=O)c2ccc(C)cc2)CS(=O)(=O)C1	x	-0.1	0.4	-31.0	0.0	78.0*
COc1ccc(-c2csc(NC(=O)c3c(OC)cccc3OC)n2)cc1	6.3	x	x	x	x	x

Bioassay records deposited in PubChem BioAssay by several laboratories.
